Data as given in PubChem BioAssay.
Calls of active or inactive are those of the source.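 Rule for the calls, unless noted: active = inhibition at or above 50% at 10 µM; inactive = inhibition below 50%.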

Assays:
[1] = inhibitors of TNFa-induced NFkB p65 translocation, primary screen, imaging, HUVEC, MLSMR starter and 10KST1 sets (AID 438;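 active = inhibition above 20% together with a positive visual image hit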;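 note: compound added about 3h40 before a 20 min TNFalpha stimulation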;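 for inhibition: signal is the nuclear over cytoplasmic p65 intensity ratio per well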); conditions: HUVEC TNFa-induced p65 nuclear translocation; cell count: measured here: nuclei count (cytotoxicity indicator), at 2.08 µM; inhibition: at 2 µM, stronger effect = higher value, 0% TNFa-plus-vehicle, 100% no-TNFa wells
[2] = reduction of polyQ htt aggregates in cells – imaging, exon1htt(103Q)mCFP cells, high-content imaging, primary screen (AID 483;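 active = visual image review flags a hit and inhibition of aggregation exceeds 20%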;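 note: compound exposure lasted 3 days before fixation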;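 for nuclei count: percent of the per-plate median nuclei count of sample wells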); conditions: exon1htt(103Q)mCFP cell line, aggregate imaging, at 2 µM; inhibition of aggregation: stronger effect = higher value; nuclei count: measured here: cell count, toxicity
[3] = endothelial E-selectin expression blockers – imaging, HUVEC, immunofluorescence, MLSMR starter and 10KST1 sets, primary screen (AID 487;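 active = visually confirmed hit in the image check and inhibition above 20%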;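 for inhibition: signal is fraction of cell area covered by stained E-selectin grains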;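 for nuclei count: 100% = median nuclei count of all wells on the same plate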); conditions: HUVEC TNFalpha-induced E-selectin immunofluorescence imaging, at 2 µM; inhibition: stronger effect = higher value; nuclei count: measured here: cell number, toxicity
[4] = molecular target: Voltage-gated potassium channel subunit beta-2 (Rattus norvegicus) (UniProt P62483); test: inhibitors of rat Kvbeta2 reductase activity – biochemical, NADPH fluorescence, primary screen (AID 622;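 active = fluorescence slope higher than the sample average by over 3 SD, cut at about -0.22 in these data, passing the limit was not always enough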;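 note: slope of raw intensity against log time taken from 70 to 1610 s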); conditions: recombinant KvBeta, 4-cyanobenzaldehyde reduction, at 10 µM, stronger effect = higher value
Voltage-gated potassium channel subunit beta-2 (Rattus norvegicus), sequence (P62483 whole entry, looked up): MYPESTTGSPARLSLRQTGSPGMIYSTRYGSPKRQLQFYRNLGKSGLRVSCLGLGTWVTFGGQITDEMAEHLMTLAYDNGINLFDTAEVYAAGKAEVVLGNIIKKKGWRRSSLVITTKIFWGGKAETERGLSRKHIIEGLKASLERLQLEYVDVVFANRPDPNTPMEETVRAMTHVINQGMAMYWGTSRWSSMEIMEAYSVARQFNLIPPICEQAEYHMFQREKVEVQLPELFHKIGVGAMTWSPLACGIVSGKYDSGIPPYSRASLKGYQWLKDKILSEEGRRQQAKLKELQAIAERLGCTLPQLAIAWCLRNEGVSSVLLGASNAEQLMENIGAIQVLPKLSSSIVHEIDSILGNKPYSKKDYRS

[5] = molecular target: Voltage-gated potassium channel subunit beta-2 (Rattus norvegicus) (UniProt P62483); test: enhancers of rat Kvbeta2 NADPH turnover – biochemical, NADPH fluorescence, primary screen (AID 623;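 active = NADPH fluorescence slope more negative than the mean of all samples by about 3 SD, 99.7% confidence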;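 note: fluorescence intensity change per second fitted from 20 to 320 s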); conditions: Recombinant KvBeta, NADPH fluorescence decrease slope, 10 min; at 10 µM; stronger effect = lower value
[6] = molecular target: Alpha-2C adrenergic receptor (Homo sapiens) (UniProt P18825); test: compounds altering alpha2C-coupled GIRK flux – cell-based, HEK293 alpha2C/GIRK1/2, thallium flux, primary screen (AID 624;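 active = fluorescence slope after compound addition differing from the mean of all screened samples at 99.7% confidence, in either direction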;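 note: slope of fluorescence ratio to pre-addition baseline per second over 15 to 24 s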); conditions: thallium flux BTC fluorescence, at 10 µM, actives lie on both sides
Alpha-2C adrenergic receptor (Homo sapiens), sequence (P18825 whole entry, looked up): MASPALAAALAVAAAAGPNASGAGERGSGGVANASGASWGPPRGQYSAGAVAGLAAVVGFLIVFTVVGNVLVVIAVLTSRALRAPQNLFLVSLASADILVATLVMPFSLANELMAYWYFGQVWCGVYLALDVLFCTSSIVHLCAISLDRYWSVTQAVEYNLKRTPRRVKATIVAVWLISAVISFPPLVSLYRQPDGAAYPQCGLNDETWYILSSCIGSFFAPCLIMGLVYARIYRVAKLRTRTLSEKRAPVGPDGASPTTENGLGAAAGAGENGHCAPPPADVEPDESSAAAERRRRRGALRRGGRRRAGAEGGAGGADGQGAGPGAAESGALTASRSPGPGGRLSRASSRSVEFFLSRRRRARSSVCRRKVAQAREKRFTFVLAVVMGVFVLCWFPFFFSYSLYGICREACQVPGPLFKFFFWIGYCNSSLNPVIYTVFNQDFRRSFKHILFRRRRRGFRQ

[7] = blockers of RIG-like receptor reporter activation – cell-based, Sendai virus stimulus, luciferase, 10K MLSCN set, TLR/RLR signaling modifier project, primary screen (AID 602276); conditions: HEK293 RL24 IRF3 luciferase reporter, at 10 µM, stronger effect = higher value;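 note: firefly luciferase from ISG56 promoter only with Renilla not read in this screen; 0% = Sendai virus plus DMSO and 100% = medium plus DMSO without virus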
[8] = TLR3 IRF3 reporter activation blockers – cell-based, poly I:C stimulus, luciferase, 10K MLSCN set, primary screen (AID 602277;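 active = inhibition of the reporter signal at or above 50%; inactive = inhibition below 50%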); conditions: HEK293-TLR3 RL24 IRF3 luciferase reporter, at 10 µM, stronger effect = higher value

SMILES | cell count [1] | inhibition [1] | inhibition of aggregation [2] | nuclei count [2] [%] | inhibition [3] | nuclei count [3] [%] | fluorescence slope [4] | NADPH fluorescence slope [5] | slope [6] | inhibition [7] | inhibition [8]
Cn1nnnc1SCC(=O)N1CCN(c2cccc(Cl)c2)CC1 | 360 | -2.9% (inactive) | 10.8% (inactive) | 94.4 | -206% (inactive) | 115 | -0.619 (inactive) | -2.9e-06 (inactive) | 0.00492 (inactive) | 7.81% (inactive) | 11.3% (inactive)
CC1=C(C(=O)Nc2cccnc2)C(c2ccc(C(C)C)cc2)n2ncnc2N1 (stereo not drawn) | 712 | -12.8% (inactive) | -16.2% (inactive) | 118 | -56% (inactive) | 120 | -0.4 (inactive) | 5.8e-05 (inactive) | 0.00428 (inactive) | 1.35% (inactive) | 20% (inactive)
O=c1c2cc(Cl)ccc2[nH]c(=S)n1Cc1ccco1 | 439 | 5.3% (inactive) | 13.5% (inactive) | 89.7 | -36.1% (inactive) | 102 | -0.597 (inactive) | -4.8e-05 (inactive) | 0.00334 (inactive) | 9.24% (inactive) | 20.2% (inactive)
O=C1N(CCCCN2C(=O)C3(OCCO3)c3ccccc32)c2ccccc2C12OCCO2 | 578 | -18.8% (inactive) | -8.4% (inactive) | 104 | -60.9% (inactive) | 112 | -0.381 (inactive) | 2.4e-05 (inactive) | 0.00398 (inactive) | 9.05% (inactive) | 16.5% (inactive)
Cc1nn(S(=O)(=O)N2CCCCC2)c(C)c1Br | 335 | 4% (inactive) | 10.9% (inactive) | 101 | -93.4% (inactive) | 119 | -0.291 (inactive) | -1.5e-05 (inactive) | 0.00571 (inactive) | 1.73% (inactive) | 17.2% (inactive)
COc1ccc(S(=O)(=O)N2CCOCC2)cc1C(=O)Nc1cc(C)on1 | 225 | 1.1% (inactive) | -3.3% (inactive) | 96.6 | 38.6% (inactive) | 76.9 | -0.436 (inactive) | -3.9e-05 (inactive) | 0.00355 (inactive) | -8.66% (inactive) | 12.5% (inactive)
Cc1cccc(Cc2nnc(NC(=O)c3cccc(S(=O)(=O)N4CCOCC4)c3)s2)c1 | 424 | -5.5% (inactive) | -0.5% (inactive) | 106 | 0.9% (inactive) | 126 | -0.422 (inactive) | -7.5e-06 (inactive) | 0.00421 (inactive) | 14.3% (inactive) | 30.6% (inactive)
O=C1CCCC2=C1C(c1cccs1)n1nc(SCc3ccccc3F)nc1N2 (stereo not drawn) | 694 | 8.6% (inactive) | 16.5% (inactive) | 109 | -30.7% (inactive) | 79.7 | -0.505 (inactive) | 3.2e-05 (inactive) | 0.00593 (inactive) | -24.2% (inactive) | -0.597% (inactive)
CSc1nc(C)cc(OCC(=O)N2CCOCC2)n1 | 262 | -7.5% (inactive) | 25.5% (inactive) | 104 | -37.5% (inactive) | 95 | -0.451 (inactive) | -3.8e-05 (inactive) | 0.00307 (inactive) | 7.52% (inactive) | 23.9% (inactive)
COc1ccc(-n2nnnc2SCC(=O)N2CCOCC2)cc1 | 788 | 2.8% (inactive) | 9.1% (inactive) | 85.7 | -9.3% (inactive) | 114 | -0.525 (inactive) | -4.9e-05 (inactive) | 0.00627 (inactive) | 2.03% (inactive) | -10.7% (inactive)
COc1cc(C(=O)NCCc2ccc3c(c2)OCCO3)ccc1OCC(=O)N1CCOCC1 | 632 | 2.4% (inactive) | 11.3% (inactive) | 87.3 | -76.6% (inactive) | 96.6 | -0.298 (inactive) | -5.4e-05 (inactive) | 0.00507 (inactive) | 14.7% (inactive) | 15.3% (inactive)
O=C(CN1CCN(Cc2ccccc2)CC1)Nc1ccc(Cl)cn1 | 615 | -12.7% (inactive) | 19.3% (inactive) | 81.8 | -26% (inactive) | 92 | -0.502 (inactive) | -2.1e-05 (inactive) | 0.00402 (inactive) | 17.4% (inactive) | 29.5% (inactive)
CC(=O)N1CCN(C(C)=O)C1c1ccccc1 | 464 | 6% (inactive) | -9.6% (inactive) | 106 | -231% (inactive) | 133 | -0.376 (inactive) | 5.2e-06 (inactive) | 0.00709 (inactive) | -22% (inactive) | -25.1% (inactive)
Cc1nc2ncnn2c(N2CCC(C(=O)NC3CCCC3)CC2)c1Cc1ccccc1 | 400 | 2.7% (inactive) | -20.2% (inactive) | 116 | -87.8% (inactive) | 117 | -0.463 (inactive) | -0.000271 (inactive) | 0.00426 (inactive) | 5.2% (inactive) | 25.7% (inactive)
CN(C)/C=N/c1ncnc2c1cnn2-c1ccc(C(F)(F)F)cn1 | 565 | -0.9% (inactive) | -3.8% (inactive) | 110 | 21% (inactive) | 114 | -0.583 (inactive) | -4.6e-05 (inactive) | 0.0102 (inactive) | -45.2% (inactive) | -118% (inactive)
CN(C)c1nc(N)nc(-c2nc3ccccc3s2)n1 | 824 | -2.1% (inactive) | -13.6% (inactive) | 97.7 | -96.9% (inactive) | 122 | -0.489 (inactive) | -2.4e-05 (inactive) | 0.00639 (inactive) | -26% (inactive) | -41.6% (inactive)
COc1ccc(-n2c(SCC(=O)N3CCCCC3C)nnc2-c2cccnc2)cc1 (stereo not drawn) | 584 | -12.2% (inactive) | 24.3% (inactive) | 93.6 | -23.2% (inactive) | 103 | -0.337 (inactive) | -5.2e-05 (inactive) | 0.00523 (inactive) | 6.12% (inactive) | 9.8% (inactive)
Cc1cc(C)n(-c2cc(N3CCOCC3)nc(-c3ccccc3)n2)n1 | 323 | -14% (inactive) | -20.5% (inactive) | 105 | -59.2% (inactive) | 114 | -0.385 (inactive) | -1.3e-05 (inactive) | 0.00416 (inactive) | 6.61% (inactive) | 12.6% (inactive)
CCCCN(CCCC)CCn1cnc2c([nH]c3ccc(OC)cc32)c1=O | 569 | -7.1% (inactive) | 0.2% (inactive) | 85.8 | -65.8% (inactive) | 105 | -0.536 (inactive) | -1.1e-05 (inactive) | 0.00685 (inactive) | 4.54% (inactive) | 30.7% (inactive)
O=C(NCC1COc2ccccc2O1)C1CCCN(S(=O)(=O)c2cnc[nH]2)C1 (stereo not drawn) | 617 | 7.3% (inactive) | -15.6% (inactive) | 100 | -63.3% (inactive) | 124 | -0.501 (inactive) | -2e-05 (inactive) | 0.00703 (inactive) | 4.57% (inactive) | 24.5% (inactive)
COC(=O)c1ccc(-c2nn(C)c(=O)c3ccccc23)cc1 | 493 | -5.5% (inactive) | -11.1% (inactive) | 76.7 | -13.3% (inactive) | 97.9 | -0.55 (inactive) | -3e-05 (inactive) | 0.00686 (inactive) | 8.98% (inactive) | 29.2% (inactive)
O=C(CN1C(=O)CC(c2ccco2)Sc2ccccc21)Nc1ccccc1F (stereo not drawn) | 551 | -2.9% (inactive) | -3.5% (inactive) | 111 | -28.3% (inactive) | 110 | -0.588 (inactive) | 1.9e-05 (inactive) | 0.00681 (inactive) | 12.5% (inactive) | 15.3% (inactive)
CCOC(=O)N1CCC(N2C(=O)c3ccccc3C2Nc2cc(Cl)c(OC)cc2OC)CC1 (stereo not drawn) | 761 | -2.3% (inactive) | -25.4% (inactive) | 111 | -35.7% (inactive) | 114 | -0.596 (inactive) | -3.8e-05 (inactive) | 0.0052 (inactive) | -7.31% (inactive) | 4.34% (inactive)
COc1cc(OC)c(-c2nn3c(C4CCCCC4)nnc3s2)cc1OC | 573 | 7.2% (inactive) | 1.8% (inactive) | 109 | -115% (inactive) | 126 | -0.412 (inactive) | -5.9e-05 (inactive) | 0.00604 (inactive) | 12.8% (inactive) | 16.9% (inactive)
O=C(c1ccco1)N1CCN(S(=O)(=O)c2ccc3c(c2)CCN3C(=O)C2CCC2)CC1 | 600 | 1.2% (inactive) | 22.2% (inactive) | 97 | -53.2% (inactive) | 115 | -0.425 (inactive) | -3.6e-06 (inactive) | 0.00394 (inactive) | -18.7% (inactive) | -87.3% (inactive)
Cc1cc(N=Cc2cc(Br)ccc2O)no1 | 330 | -6.7% (inactive) | -17.3% (inactive) | 106 | -147% (inactive) | 121 | -0.311 (inactive) | -3.4e-05 (inactive) | 0.00663 (inactive) | 15.6% (inactive) | 15.7% (inactive)
Cc1ccc(N(CC(=O)NCC2CCCO2)S(C)(=O)=O)cc1Cl (stereo not drawn) | 478 | -4.5% (inactive) | 0.2% (inactive) | 114 | -59.9% (inactive) | 121 | -0.292 (inactive) | -1.4e-05 (inactive) | 0.00598 (inactive) | 23.8% (inactive) | 12.4% (inactive)
CC1Cc2ccccc2N1C(=O)C12CCC(C)(C(=O)C1)C2(C)C (stereo not drawn) | 387 | -1.6% (inactive) | -6.9% (inactive) | 99.5 | -141% (inactive) | 116 | -0.544 (inactive) | -7.5e-05 (inactive) | 0.00468 (inactive) | -4.72% (inactive) | 1.25% (inactive)
